# Results: the supplement of paper PMC8728848
# Many of the other results were omitted from the sample, so the strongest signals are more common in it than they were.
# B1: PX15642A-pgi-501-20-501 (Parabacteroides gingivalis) (protein)
# chain: CELDRDPEGKDFQQPYTSFVQTKQNRDGLYALLRNTENPRMHFYQELQSDMYCTTITDGNSLAPFVNWDLGILNDHGRADEDEVSGIAGYYFVYNRLNQQANAFVNNTEAALQNQVYKNSTEIANAKSFLAEGKVLQALAIWRLMDRFSFHESVTEVNSGAKDLGVILLKEYNPGYIGPRATKAQCYDYILSRLSEAIEVLPENRESVLYVSRDYAYALRARIYLALGEYGKAAADAKMVVDKYPLIGAADASEFENIYRSDANNPEIIFRGFASATLGSFTATTLNGAAPAGKDIKYNPSAVPFQWVVDLYENEDFRKSVYIAKVVKKDKGYLVNKFLEDKAYRDVQDKPNLKVGARYFSVAEVYLILVESALQTGDTPTAEKYLKALSKARGAEVSVVNMEALQAERTRELIGEGSRLRDMVRWSIPNNHDAFETQPGLEGFANTTPLKAQAPVGFYAYTWEFPQRDRQTNPQLIKNWPI
# Columns and labels:
# Assay in all cases: glycan array binding signal (z-score within array); higher = stronger binding
# Details in all cases: glycan notation: IUPAC condensed, linker removed
# [1] = target: Fuc(a1-2)Gal(b1-3)GlcNAc
# In short: (§1)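 From the Consortium for Functional Glycomics database, 3228 arrays were curated, keeping only those whose protein sequence was available. Binding is given as a within-array Z-score averaged across arrays sharing a protein sequence and across linkers. Negative Z-scores can be read as non-binding.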
# [2] = target: Fuc(a1-2)Gal(b1-3)GlcNAc(b1-2)Man(a1-3)[Fuc(a1-2)Gal(b1-3)GlcNAc(b1-2)Man(a1-6)]Man(b1-4)GlcNAc(b1-4)[Fuc(a1-6)]GlcNAc
# In short: as §1
# [3] = target: Fuc(a1-2)Gal(b1-3)GlcNAc(b1-3)GalNAc
# In short: as §1
# [4] = target: Fuc(a1-2)Gal(b1-3)GlcNAc(b1-3)[Neu5Ac(a2-6)Gal(b1-4)GlcNAc(b1-6)]Gal(b1-4)Glc
# In short: as §1
# [5] = target: Fuc(a1-2)Gal(b1-4)GlcNAc(b1-6)GalNAc
# In short: as §1
# [6] = target: Fuc(a1-2)[Gal(a1-3)]Gal(b1-4)GlcNAc(b1-2)Man
# In short: as §1
# [7] = target: Fuc(a1-2)[Gal(a1-3)]Gal(b1-4)GlcNAc(b1-2)Man(a1-3)[Fuc(a1-2)[Gal(a1-3)]Gal(b1-4)GlcNAc(b1-2)Man(a1-6)]Man(b1-4)GlcNAc(b1-4)GlcNAc
# In short: as §1
# [8] = target: Fuc(a1-2)[Gal(a1-3)]Gal(b1-4)GlcNAc(b1-3)GalNAc
# In short: as §1
# [9] = target: Fuc(a1-2)[Gal(a1-3)]Gal(b1-4)GlcNAc(b1-3)[Fuc(a1-2)[Gal(a1-3)]Gal(b1-4)GlcNAc(b1-6)]GalNAc
# In short: as §1
# [10] = target: Fuc(a1-2)[GalNAc(a1-3)]Gal(b1-4)GlcNAc(b1-2)Man
# In short: as §1
# [11] = target: Fuc(a1-3)[Gal(b1-4)]GlcNAc(b1-3)GalNAc
# In short: as §1
# [12] = target: Fuc(a1-4)GlcNAc
# In short: as §1
# [13] = target: Gal(a1-3)Gal(b1-4)GlcNAc(b1-2)Man(a1-3)[Gal(a1-3)Gal(b1-4)GlcNAc(b1-2)Man(a1-6)]Man(b1-4)GlcNAc(b1-4)GlcNAc
# In short: as §1
# [14] = target: Gal(a1-3)[Gal(a1-4)]Gal(b1-4)GlcNAc
# In short: as §1
# [15] = target: Gal(a1-4)Gal(b1-4)GlcNAc(b1-2)Man(a1-3)[Gal(a1-4)Gal(b1-4)GlcNAc(b1-2)Man(a1-6)]Man(b1-4)GlcNAc(b1-4)GlcNAc
# In short: as §1
# [16] = target: Gal(b1-3)Gal
# In short: as §1
# [17] = target: Gal(b1-3)GalNAc(a1-3)[Fuc(a1-2)]Gal(b1-4)Glc
# In short: as §1
# [18] = target: Gal(b1-3)GlcNAc(b1-6)GalNAc
# In short: as §1
# [19] = target: Gal(b1-3)GlcNAc6S
# In short: as §1
# [20] = target: Gal(b1-3)[Fuc(a1-4)]GlcNAc
# In short: as §1
# [21] = target: Gal(b1-4)Gal
# In short: as §1
# [22] = target: Gal(b1-4)GlcNAc(b1-2)Man(a1-3)[GlcNAc(b1-2)Man(a1-6)]Man(b1-4)GlcNAc(b1-4)GlcNAc
# In short: as §1
# [23] = target: Gal(b1-4)GlcNAc(b1-2)Man(a1-6)[Man(a1-3)]Man(b1-4)GlcNAc(b1-4)GlcNAc
# In short: as §1
# [24] = target: Gal(b1-4)GlcNAc(b1-2)[Gal(b1-4)GlcNAc(b1-4)]Man(a1-3)[Gal(b1-4)GlcNAc(b1-2)[Gal(b1-4)GlcNAc(b1-6)]Man(a1-6)]Man(b1-4)GlcNAc(b1-4)GlcNAc
# In short: as §1
# [25] = target: Gal(b1-4)GlcNAc(b1-2)[Gal(b1-4)GlcNAc(b1-6)]Man(a1-6)[Gal(b1-4)GlcNAc(b1-2)Man(a1-3)]Man(b1-4)GlcNAc(b1-4)[Fuc(a1-6)]GlcNAc
# In short: as §1
# [26] = target: Gal(b1-4)GlcNAc(b1-3)Gal(b1-4)GlcNAc(b1-2)Man(a1-3)[Gal(b1-4)GlcNAc(b1-3)Gal(b1-4)GlcNAc(b1-2)Man(a1-6)]Man(b1-4)GlcNAc(b1-4)GlcNAc
# In short: as §1
# [27] = target: Gal(b1-4)GlcNAc(b1-3)Gal(b1-4)GlcNAc(b1-2)[Gal(b1-4)GlcNAc(b1-3)Gal(b1-4)GlcNAc(b1-6)]Man(a1-6)[Gal(b1-4)GlcNAc(b1-3)Gal(b1-4)GlcNAc(b1-2)Man(a1-3)]Man(b1-4)GlcNAc(b1-4)GlcNAc
# In short: as §1
# [28] = target: Gal(b1-4)GlcNAc(b1-3)Gal(b1-4)GlcNAc(b1-6)[Gal(b1-3)]GalNAc
# In short: as §1
# [29] = target: Gal(b1-4)GlcNAc6P
# In short: as §1
# [30] = target: GalNAc(b1-4)GlcNAc(b1-2)Man(a1-3)[GalNAc(b1-4)GlcNAc(b1-2)Man(a1-6)]Man(b1-4)GlcNAc(b1-4)GlcNAc
# In short: as §1
# [31] = target: GalNAc(b1-4)GlcNAc(b1-3)GalNAc(b1-4)GlcNAc
# In short: as §1
# [32] = target: Glc(a1-6)Glc(a1-6)Glc
# In short: as §1
# [33] = target: GlcNAc(b1-2)Man(a1-3)[GlcNAc(b1-2)Man(a1-6)]Man(b1-4)GlcNAc(b1-4)[Fuc(a1-6)]GlcNAc
# In short: as §1
# [34] = target: GlcNAc(b1-2)[GlcNAc(b1-6)]Man(a1-6)[GlcNAc(b1-4)][GlcNAc(b1-2)Man(a1-3)]Man(b1-4)GlcNAc(b1-4)GlcNAc
# In short: as §1
# [35] = target: GlcNAc(b1-3)Gal(b1-4)GlcNAc(b1-3)Gal(b1-4)GlcNAc(b1-2)Man(a1-3)[GlcNAc(b1-3)Gal(b1-4)GlcNAc(b1-3)Gal(b1-4)GlcNAc(b1-2)Man(a1-6)]Man(b1-4)GlcNAc(b1-4)GlcNAc
# In short: as §1
# [36] = target: GlcNAc(b1-3)Gal(b1-4)GlcNAc(b1-3)[GlcNAc(b1-3)Gal(b1-4)GlcNAc(b1-3)]GalNAc
# In short: as §1
# [37] = target: GlcNAc(b1-4)GlcNAc(b1-4)GlcNAc(b1-4)GlcNAc(b1-4)GlcNAc
# In short: as §1
# [38] = target: Man(a1-3)[Man(a1-6)]Man(a1-6)[Man(a1-2)Man(a1-3)]Man(b1-4)GlcNAc(b1-4)GlcNAc
# In short: as §1
# [39] = target: Man(b1-4)GlcNAc
# In short: as §1
# [40] = target: Neu5Ac(a2-3)Gal(b1-3)[Neu5Ac(a2-6)]GlcNAc(b1-3)[Fuc(a1-3)[Gal(b1-4)]GlcNAc(b1-6)]Gal(b1-4)Glc
# In short: as §1
# [41] = target: Neu5Ac(a2-3)Gal(b1-4)GlcNAc(b1-3)Gal(b1-4)GlcNAc(b1-2)Man(a1-3)[Neu5Ac(a2-3)Gal(b1-4)GlcNAc(b1-3)Gal(b1-4)GlcNAc(b1-2)Man(a1-6)]Man(b1-4)GlcNAc(b1-4)GlcNAc
# In short: as §1
# [42] = target: Neu5Ac(a2-3)Gal(b1-4)GlcNAc(b1-3)Gal(b1-4)GlcNAc(b1-3)GalNAc
# In short: as §1
# [43] = target: Neu5Ac(a2-3)Gal(b1-4)GlcNAc6S
# In short: as §1
# [44] = target: Neu5Ac(a2-3)Gal(b1-4)[Fuc(a1-3)]GlcNAc(b1-3)GalNAc
# In short: as §1
# [45] = target: Neu5Ac(a2-3)Gal6S(b1-4)[Fuc(a1-3)]GlcNAc
# In short: as §1
# [46] = target: Neu5Ac(a2-3)[GalNAc(b1-4)]Gal(b1-4)GlcNAc(b1-3)GalNAc
# In short: as §1
# [47] = target: Neu5Ac(a2-6)Gal(b1-4)GlcNAc
# In short: as §1
# [48] = target: Neu5Ac(a2-6)Gal(b1-4)GlcNAc(b1-3)Gal(b1-4)GlcNAc(b1-3)Gal(b1-4)GlcNAc(b1-2)Man(a1-3)[Neu5Ac(a2-6)Gal(b1-4)GlcNAc(b1-3)Gal(b1-4)GlcNAc(b1-3)Gal(b1-4)GlcNAc(b1-2)Man(a1-6)]GalNAc
# In short: as §1
# [49] = target: Neu5Ac(a2-6)GalNAc(b1-4)GlcNAc6S
# In short: as §1
# [50] = target: Neu5Ac(a2-8)Neu5Ac(a2-3)[GalNAc(b1-4)]Gal(b1-4)Glc
# In short: as §1
# [51] = target: Neu5Ac(a2-8)Neu5Ac(a2-8)Neu5Ac(a2-3)[Gal(b1-3)GalNAc(b1-4)]Gal(b1-4)Glc
# In short: as §1
# [52] = target: Neu5Ac(a2-8)Neu5Ac(a2-8)Neu5Ac(a2-3)[GalNAc(b1-4)]Gal(b1-4)Glc
# In short: as §1
# [53] = target: Neu5Ac(a2-8)Neu5Gc(a2-3)Gal(b1-4)GlcNAc
# In short: as §1
# [54] = target: Neu5Gc(a2-3)Gal(b1-4)GlcNAc(b1-3)Gal(b1-4)GlcNAc(b1-2)Man(a1-3)[Neu5Gc(a2-3)Gal(b1-4)GlcNAc(b1-3)Gal(b1-4)GlcNAc(b1-2)Man(a1-6)]Man(b1-4)GlcNAc(b1-4)GlcNAc
# In short: as §1
# [55] = target: Neu5Gc(a2-3)Gal(b1-4)[Fuc(a1-3)]GlcNAc
# In short: as §1
# [56] = target: Neu5Gc(a2-8)Neu5Gc(a2-6)Gal(b1-4)GlcNAc
# In short: as §1
binder,measurement,setting,value
B1,glycan array binding signal (z-score),[1],-0.306
same,glycan array binding signal (z-score),[2],0.224
same,glycan array binding signal (z-score),[3],-0.094
same,glycan array binding signal (z-score),[4],-0.121
same,glycan array binding signal (z-score),[5],2.85
same,glycan array binding signal (z-score),[6],-0.144
same,glycan array binding signal (z-score),[7],0.849
same,glycan array binding signal (z-score),[8],1.21
same,glycan array binding signal (z-score),[9],0.225
same,glycan array binding signal (z-score),[10],-0.848
same,glycan array binding signal (z-score),[11],-0.744
same,glycan array binding signal (z-score),[12],2.72
same,glycan array binding signal (z-score),[13],-0.319
same,glycan array binding signal (z-score),[14],6.32
same,glycan array binding signal (z-score),[15],0.38
same,glycan array binding signal (z-score),[16],0.322
same,glycan array binding signal (z-score),[17],1.53
same,glycan array binding signal (z-score),[18],-0.003
same,glycan array binding signal (z-score),[19],0.706
same,glycan array binding signal (z-score),[20],-0.298
same,glycan array binding signal (z-score),[21],0.332
same,glycan array binding signal (z-score),[22],0.359
same,glycan array binding signal (z-score),[23],-0.027
same,glycan array binding signal (z-score),[24],0.733
same,glycan array binding signal (z-score),[25],0.317
same,glycan array binding signal (z-score),[26],2.09
same,glycan array binding signal (z-score),[27],2.23
same,glycan array binding signal (z-score),[28],2.71
same,glycan array binding signal (z-score),[29],-0.285
same,glycan array binding signal (z-score),[30],1.15
same,glycan array binding signal (z-score),[31],5.6
same,glycan array binding signal (z-score),[32],1.35
same,glycan array binding signal (z-score),[33],0.116
same,glycan array binding signal (z-score),[34],-0.076
same,glycan array binding signal (z-score),[35],2.32
same,glycan array binding signal (z-score),[36],0.014
same,glycan array binding signal (z-score),[37],0
same,glycan array binding signal (z-score),[38],0.018
same,glycan array binding signal (z-score),[39],0.033
same,glycan array binding signal (z-score),[40],-0.808
same,glycan array binding signal (z-score),[41],0.992
same,glycan array binding signal (z-score),[42],-0.213
same,glycan array binding signal (z-score),[43],-0.486
same,glycan array binding signal (z-score),[44],3.38
same,glycan array binding signal (z-score),[45],-1.24
same,glycan array binding signal (z-score),[46],-1.14
same,glycan array binding signal (z-score),[47],-0.264
same,glycan array binding signal (z-score),[48],2.23
same,glycan array binding signal (z-score),[49],0.286
same,glycan array binding signal (z-score),[50],-0.038
same,glycan array binding signal (z-score),[51],1.75
same,glycan array binding signal (z-score),[52],0.122
same,glycan array binding signal (z-score),[53],15.5
same,glycan array binding signal (z-score),[54],0.077
same,glycan array binding signal (z-score),[55],-0.476
same,glycan array binding signal (z-score),[56],-0.753
